# Measurements taken from PubChem BioAssay AID1159580 (chemical genetic matrix, 2015).
# Among all 5,500 compounds or so, about 2,000 (36%) were called active. About 18% were inconclusive and are not listed. Some of the results follow. Values without a mark were called inactive. No stated cut-off is given here; in the data, active means normalized growth mostly below about 0.91 (no sharp cut-off); inconclusive means no clear call, values can overlap the other calls; inactive means mostly above about 0.92.
# Test: chemical genetic growth profiling, strain panel (AID 1159580);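 further: tested at 20 µM; growth read once vehicle control cultures reached saturation at 30 °C; 1 = growth at the plate median or of vehicle wells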
# Details: S. cerevisiae deletion strains, growth OD
smiles,measurement,setting,value
O=c1c(O)c(-c2ccc(O)c(O)c2)oc2c(O[C@@H]3O[C@H](CO)[C@H](O)[C@@H](O)[C@H]3O)c(O)cc(O)c12,normalized growth,"locus YAL021C, strain ccr4, stronger effect = lower value",1.01
same,normalized growth,"locus YAL026C, strain drs2, stronger effect = lower value",1.03
same,normalized growth,"locus YAL030W, strain snc1, stronger effect = lower value",1.01
same,normalized growth,"locus YBL061C, strain skt5, stronger effect = lower value",1.01
same,normalized growth,"locus YBR009C, strain hhf1, stronger effect = lower value",1.02
same,normalized growth,"locus YBR023C, strain chs3, stronger effect = lower value",1.03
same,normalized growth,"locus YBR171W, strain sec66, stronger effect = lower value",1.02
same,normalized growth,"locus YBR231C, strain swc5, stronger effect = lower value",1.01
same,normalized growth,"locus YBR279W, strain paf1, stronger effect = lower value",1.01
same,normalized growth,"locus YCL011C, strain gbp2, stronger effect = lower value",1.03
same,normalized growth,"locus YCL016C, strain dcc1, stronger effect = lower value",1.02
same,normalized growth,"locus YCL061C, strain MRC1, stronger effect = lower value",1
same,normalized growth,"locus YCL069W, strain vba3, stronger effect = lower value",1.03
same,normalized growth,"locus YCR088W, strain abp1, stronger effect = lower value",1
same,normalized growth,"locus YDL005C, strain med2, stronger effect = lower value",1
same,normalized growth,"locus YDL040C, strain nat1, stronger effect = lower value",1.01
same,normalized growth,"locus YDR001C, strain nth1, stronger effect = lower value",1.02
same,normalized growth,"locus YDR069C, strain doa4, stronger effect = lower value",1.03
same,normalized growth,"locus YDR137W, strain rgp1, stronger effect = lower value",0.988
same,normalized growth,"locus YDR159W, strain sac3, stronger effect = lower value",0.997
same,normalized growth,"locus YDR195W, strain ref2",0.965
same,normalized growth,"locus YDR297W, strain sur2, stronger effect = lower value",1.03
same,normalized growth,"locus YDR334W, strain swr1, stronger effect = lower value",1.02
same,normalized growth,"locus YDR335W, strain msn5, stronger effect = lower value",1.02
same,normalized growth,"locus YDR392W, strain spt3, stronger effect = lower value",0.978
same,normalized growth,"locus YEL003W, strain gim4, stronger effect = lower value",1.02
same,normalized growth,"locus YEL037C, strain rad23, stronger effect = lower value",1.01
same,normalized growth,"locus YEL061C, strain CIN8 (second series), stronger effect = lower value",1.03
same,normalized growth,"locus YER015W, strain faa2, stronger effect = lower value",1
same,normalized growth,"locus YER016W, strain bim1, stronger effect = lower value",1.01
same,normalized growth,"locus YER111C, strain swi4, stronger effect = lower value",1.01
same,normalized growth,"locus YER155C, strain BEM2 (second series), stronger effect = lower value",1.04
same,normalized growth,"locus YFR010W, strain ubp6, stronger effect = lower value",1.01
same,normalized growth,"locus YGL167C, strain pmr1, stronger effect = lower value",1.02
same,normalized growth,"locus YGL173C, strain kem1, stronger effect = lower value",1.02
same,normalized growth,"locus YGL227W, strain vid30, stronger effect = lower value",0.999
same,normalized growth,"locus YGL240W, strain doc1, stronger effect = lower value",1.01
same,normalized growth,"locus YGL253W, strain hxk2, stronger effect = lower value",1.02
same,normalized growth,"locus YHR013C, strain ard1, stronger effect = lower value",1.02
same,normalized growth,"locus YHR027C, strain rpn1, stronger effect = lower value",0.998
same,normalized growth,"locus YHR030C, strain SLT2, stronger effect = lower value",0.895
same,normalized growth,"locus YHR079C, strain IRE1, stronger effect = lower value",0.886
same,normalized growth,"locus YHR142W, strain chs7, stronger effect = lower value",1.04
same,normalized growth,"locus YJL092W, strain hpr5, stronger effect = lower value",1.01
same,normalized growth,"locus YJL095W, strain BCK1 (second series), stronger effect = lower value",1.01
same,normalized growth,"locus YJL095W, strain BCK1, stronger effect = lower value",0.895
same,normalized growth,"locus YJL115W, strain asf1, stronger effect = lower value",1
same,normalized growth,"locus YJL129C, strain trk1, stronger effect = lower value",1
same,normalized growth,"locus YJL154C, strain vps35, stronger effect = lower value",1.02
same,normalized growth,"locus YJL164C, strain tpk1, stronger effect = lower value",1.03
same,normalized growth,"locus YJL166W, strain qcr8, stronger effect = lower value",1.04
same,normalized growth,"locus YJL187C, strain SWE1, stronger effect = lower value",1.03
same,normalized growth,"locus YJR066W, strain TOR1, stronger effect = lower value",0.914
same,normalized growth,"locus YKL160W, strain elf1, stronger effect = lower value",1
same,normalized growth,"locus YKR026C, strain gcn3, stronger effect = lower value",1.01
same,normalized growth,"locus YKR091W, strain srl3, stronger effect = lower value",1.02
same,normalized growth,"locus YLL001W, strain dnm1, stronger effect = lower value",0.989
same,normalized growth,"locus YLL026W, stronger effect = lower value",1.01
same,normalized growth,"locus YLL041C, strain sdh2, stronger effect = lower value",1.02
same,normalized growth,"locus YLR027C, strain aat2, stronger effect = lower value",1.03
same,normalized growth,"locus YLR113W, strain HOG1, stronger effect = lower value",0.834 (active)
same,normalized growth,"locus YLR221C, strain rsa3, stronger effect = lower value",1
same,normalized growth,"locus YLR258W, strain gsy2, stronger effect = lower value",1.01
same,normalized growth,"locus YLR262C, strain YPT6 (second series), stronger effect = lower value",1.06
same,normalized growth,"locus YLR320W, strain mms22, stronger effect = lower value",1.01
same,normalized growth,"locus YLR342W, strain FKS1, stronger effect = lower value",1.02
same,normalized growth,"locus YLR357W, strain rsc2, stronger effect = lower value",0.988
same,normalized growth,"locus YLR370C, strain arc18, stronger effect = lower value",1.02
same,normalized growth,"locus YLR384C, strain iki3, stronger effect = lower value",1
same,normalized growth,"locus YML120C, strain ndi1, stronger effect = lower value",1.01
same,normalized growth,"locus YMR058W, strain fet3, stronger effect = lower value",1.01
same,normalized growth,"locus YMR125W, strain sto1, stronger effect = lower value",1
same,normalized growth,"locus YMR129W, stronger effect = lower value",1.01
same,normalized growth,"locus YMR205C, strain PFK2, stronger effect = lower value",1.02
same,normalized growth,"locus YMR231W, strain pep5, stronger effect = lower value",1
same,normalized growth,"locus YNL071W, strain lat1, stronger effect = lower value",1.03
same,normalized growth,"locus YNL183C, strain NPR1, stronger effect = lower value",0.913
same,normalized growth,"locus YNL209W, strain ssb2, stronger effect = lower value",1.02
same,normalized growth,"locus YNL248C, strain rpa49, stronger effect = lower value",0.988
same,normalized growth,"locus YNL322C, strain KRE1 (second series), stronger effect = lower value",1
same,normalized growth,"locus YNR049C, strain mso1, stronger effect = lower value",1.02
same,normalized growth,"locus YOR001W, strain rrp6, stronger effect = lower value",1.01
same,normalized growth,"locus YOR070C, strain gyp1, stronger effect = lower value",1.01
same,normalized growth,"locus YOR080W, strain dia2, stronger effect = lower value",1.01
same,normalized growth,"locus YOR083W, strain WHI5, stronger effect = lower value",1.03
same,normalized growth,"locus YOR106W, strain vam3, stronger effect = lower value",1.01
same,normalized growth,"locus YOR231W, strain MKK1, stronger effect = lower value",0.91
same,normalized growth,"locus YOR265W, strain rbl2, stronger effect = lower value",1.04
same,normalized growth,"locus YOR270C, strain vph1, stronger effect = lower value",1.11
same,normalized growth,"locus YOR290C, strain snf2, stronger effect = lower value",1.03
same,normalized growth,"locus YPL051W, strain arl3, stronger effect = lower value",1.01
same,normalized growth,"locus YPL078C, strain atp4, stronger effect = lower value",1.01
same,normalized growth,"locus YPL106C, strain sse1, stronger effect = lower value",0.971
same,normalized growth,"locus YPL240C, strain hsp82, stronger effect = lower value",1.02
same,normalized growth,"locus YPL256C, strain CLN2, stronger effect = lower value",0.868
